The results in this text go back to PubChem BioAssay (EPA / NIEHS).

Active and inactive are the calls of the source. The calls were made as follows: active = hit-call score of the fitted dose curve at least 0.9, where 1 is the maximum; inactive = score below 0.9.

Read-out in the experiment: Lipoprotein lipase (LPL), LPL (gene 4023)
Description: LTEA_HepaRG_LPL: Life Technologies and Expression Analysis (LTEA) Assay for Lipoprotein lipase (LPL) using HepaRG (AID 2283515). Particulars: mRNA level, 48 h; actives raise or lower the signal. How it is done: LTEA_HepaRG is a cell based, multiplexed-readout assay that uses HepaRG, a human liver cell line, with measurements taken at 48 hours after chemical dosing on a 96-well plate.LTEA_HepaRG_LPL is one of 102 assay component(s) measured in the LTEA HepaRG cell culture assay. It is a marker of Steatosis.Data from the assay component LTEA_HepaRG_LPL was analyzed into 1 endpoint. This assay endpoint, LTEA_HepaRG_LPL, was analyzed with bidirectional fitting relative to DMSO as the negative control and baseline of activity. Using a type of inducible reporter, measures of mRNA induction for gain or loss-of-signal activity can be used to understand regulation of transcription factor activity. To generalize the intended target to other relatable targets, this assay endpoint is annotated to the esterase intended target family, where the subfamily is lipase.
A total of 1060 chemcials from the ToxCast library were tested in eight-point concentration-response experiments. Cell culture and cytotoxicity assays were conducted at Thermo Fisher Scientific's Custom Services facility (Madison, WI). A single lot of human HepaRG cells (Thermo Fisher Scientific, Frederick, MD) was used for the cell culture experiments. 96-well format collagen type I coated plates of human HepaRG cells were prepared using established methods. Briefly, cryopreserved HepaRG cells were thawed, plated at a density of approximately 100,000 cells/well in HepaRG Thaw, Plate, and General Purpose media (HPRG770, Thermo Fisher Scientific), and incubated for 48 hours. 0.5% DMSO was selected as vehicle control to balance the requisite need of DMSO in HepaRG cultures to maintain differentiation (for example, baseline metabolism, proportions of hepatocytes vs. cholangiocytes), while enabling further hepatic receptor pathway activation (for example, PXR and CAR) in response to chemical exposure. 48 hours after plating, the culture medium was replaced with HepaRG Serum-Free Incudtion Media. Cells were exposed to each test chemical in duplicate and maintained in CO2 incubators for another 48 hours. Chemical plates were thawed to room temperature and 200x concentrations of treatment groups were prepared. 8-point conentration-reponse curves were made with the highest exposure at 100 uM, followed by half-log dilutions, all in 0.5% DMSO. Each test plate contained variouse controls, induction positive controls (1mM phenobarbital), cytotoxicity positive controls ([…] aflatoxin B1), vehicle controls (0.5% DMSO), and total lysis controls (0.5% DMSO). Cell morphology images were taken using an Essen IncuCyte FLR automated microscope, with six 96-well plates imaged in about 24 minutes. Images were captured and exported and JPEG files. Spent culture media was transfered to black-well plates for the LDH assay, and remaining media was sorted at -80 C for later use. Cells were treated with RLT buffer and frozen until shipped for gene expression analysis. Total RNA was isolated from the cell suspension in 75 uL of Buffer RLT (Qiagen, Germantown, MD 20874) by Quintiles/Expression Analysis (Durham, NC) using a custom isolation procedure. Total RNA from each plate well was transferred to a preamplification plate. Fluidigm's 96.96 Dynamic ArrayTM (Fluidigm, Amsterdam, the Netherlands) technology was used for gene expression analyses by quantitative reverse transcription polymerase chain reaction (qRT-PCR, performed by Quintiles/Expression Analysis, Durham, NC)89. Standard TaqManTM Assays (Applied Biosystems/ThermoFisher Scientific, Foster City, CA) were used to assess the expression of 93 genes selected based on their selectivity and sensitivity to important hepatic receptors known to be modulated by environmental chemicals; importance in human hepatocyte functionality; and hepatotoxicity. […]
As for `COS(C)(=O)=O`, the molecule was classed as inactive. On the same count and under the same terms, next, `CCOC(N)=O`: “inactive”. Turning to `CCCCCOC(C)=O`, the molecule was called inactive.

With `CCCCCCCC1CCC(=O)O1` (stereo not given), the result was inactive. The AC50 is the midpoint of the concentration-response curve, whichever way the signal moves. With `CC(C)CCCCCCOC(=O)C1CCCCC1C(=O)OCCCCCCC(C)C` (stereo not given), the AC50 was 9.92 µM (active). On to `O=c1[nH]cnc2c1ncn2[C@H]1CC[C@@H](CO)O1`, for which the call was inactive.

With `OCc1ccccc1`, the result was inactive. As to `CCn1nc(C)c2c1C(=O)NCC(c1ccc(O)cc1)=N2`, the molecule was classed as inactive.

Take `CCc1ccc(O)c(C(C)(C)C)c1`: the call was inactive. Same read-out and setting: in the case of `Cc1ccc(S(=O)(=O)NC(=O)NN2CCCCCC2)cc1` it was “inactive”; in that of `NC(=O)N1c2ccccc2C=Cc2ccccc21`, “inactive”. Regarding `COc1cc(C(C)C)c2c(c1)S(=O)(=O)N(COc1cc(=O)n3cccc(OCCN4CCCCC4)c3n1)C2=O`, the AC50 is 21.2 µM (active). For `CCCCC(CC)C(=O)OCCOCCOCCOC(=O)C(CC)CCCC` (stereo not given), the molecule was classed as inactive.

`Nc1ccn([C@@H]2O[C@H](CO)[C@@H](O)[C@@H]2O)c(=O)n1`: the molecule was called inactive.

On to `NC(=O)NN=Cc1ccc([N+](=O)[O-])o1`, for which the molecule was called inactive. Same read-out and setting: in the case of `OC[C@H]1O[C@@H]2O[C@H]3[C@H](O)[C@@H](O)[C@@H](O[C@H]4[C@H](O)[C@@H](O)[C@@H](O[C@H]5[C@H](O)[C@@H](O)[C@@H](O[C@H]6[C@H](O)[C@@H](O)[C@@H](O[C@H]7[C@H](O)[C@@H](O)[C@@H](O[C@H]1[C@H](O)[C@H]2O)O[C@@H]7CO)O[C@@H]6CO)O[C@@H]5CO)O[C@@H]4CO)O[C@@H]3CO` it was “inactive”; in that of `OCC(CO)(CO)CO`, “inactive”. For `c1ccc2cc3ccccc3cc2c1`, the molecule was classed as inactive. As for `CCCOc1ccc(S(=O)(=O)N2CCN(CC)CC2)cc1-c1nc2c(CC)n(Cc3ccccn3)nc2c(=O)[nH]1`, the AC50 is 56.7 µM (active). Regarding `CCc1cccc(CC)c1N`, the result was inactive.

As for `O=C(O)c1cccc(C(=O)O)c1`, the outcome was inactive. On the same count and under the same terms, in the case of `Cn1cc[nH]c1=S` it was “inactive”; in that of `O=S1(=O)CCCO1`, “inactive”. With `CC[C@H](C)C(=O)O[C@H]1C[C@H](O)C=C2C=C[C@H](C)[C@H](CC[C@@H](O)C[C@@H](O)CC(=O)O)[C@H]21`, the molecule was called inactive. As for `NC(N)=O`, the molecule was called inactive.

Take `Cc1ncc([C@@H](CCCCCCc2ccc3c(n2)NCCC3)CC(=O)O)cn1`: the AC50 is 0.382 µM (active).

Consider `CC(C)c1nnc2ccc(-c3ocnc3-c3cc(F)ccc3F)cn12`, for which the call was inactive. Still for that read-out and setting: in the case of `CC(C)CC(C)O` (stereo not given) it was “inactive”. On the same count and under the same terms, next, `OC(CCl)CCl`: “inactive”; `O=C(O)c1ccc2c(c1)nc(C(=O)NC1CCN(C3CC3)CC1)n2Cc1cc(-c2ccc(Cl)s2)on1`: “inactive”. Same read-out and setting: next, `CCCCCCOC(=O)CC(CC(=O)OCCCCCC)(OC(=O)CCC)C(=O)OCCCCCC`: “inactive”; `c1ccc(C(O[C@@H]2CCCN(CCc3ccc4c(c3)OCO4)C2)c2ccccc2)cc1`: “inactive”. In the case of `CC(C)C(=O)Nc1ccc([N+](=O)[O-])c(C(F)(F)F)c1`, the half-maximal activity concentration (AC50) is 85.7 µM (active). For `CCCCCCCCCC`, the result was inactive. With `Cn1c(=O)c2[nH]cnc2n(C)c1=O`, the result was inactive. Turning to `CCN(CC)C(=S)SSC(=S)N(CC)CC`, the result was inactive. For the molecule `O=S(=O)(O)c1ccc(N=Nc2c(O)ccc3cc(S(=O)(=O)O)ccc23)cc1`, the result was inactive. Take `OCCOCCOCCO`: the molecule was called inactive.

With `C[C@]12C=CC(=O)C=C1CC[C@H]1[C@@H]3C[C@@H](O)[C@](O)(C(=O)CO)[C@@]3(C)C[C@H](O)[C@@]12F`, the molecule was classed as inactive. The same measure, in the same setting: in the case of `CCCCOC(=O)c1ccccc1` it was “inactive”.
